# Data as given in PubChem BioAssay AID1508600 (Functional Genomics Laboratory (NCATS/FGL), 2020).
# Screen size: about 53,000 sequences; about 3,700 (7%) were called active. The sample as a whole holds a higher share of actives than the screen did. Unmarked numbers belong to inactive results.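 The calls were made as follows: active = gene knockdowns whose robust z-score for IL-1 alpha signal is at least 2 or at most -2, so actives lie on both sides; inactive = the rest.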
# Assay: Components of the Cytosolic LPS Sensing Pathway: Gene Identification via Genome-wide siRNA Screen
# Conditions: RAW264.7 macrophages, IL-1a HTRF, actives lie on both sides, screened at 100 nM (by protocol), cells primed 5 h with Pam3CSK4 first
# Text: Non-canonical inflammasome activation by cytosolic LPS is a critical component of the host response to Gram-negative bacterial infection, however we lack a comprehensive understanding of the cellular processes that control this pathway. Here we describe a genome-wide siRNA screen to identify genes regulating the mouse macrophage IL-1 alpha response to cytosolic LPS.
# RAW264.7 cells were maintained in complete DMEM media, comprising DMEM with 4.5 g/L glucose, 10% FBS (Gemini Bio-Products, West Sacramento, CA), 2 mM Glutamine (Lonza) and 20 mM HEPES (Lonza), hereafter complete DMEM.
# The RNAi screen was conducted in 384-well format using the Ambion Silencer Mouse Genome siRNA Library (#4391425), which consists of three unique, nonoverlapping, nonpooled siRNAs for each of 17,000 gene targets. siRNA reagents ([…]) were stamped into 384-well white flat-bottom microplates (Corning, 3570) using a Velocity11 VPrep liquid handling system (Agilent) integrated into a BioCel robotic platform (Agilent) in columns 1-22, leaving columns 23-24 empty for negative (Ambion, Negative control #1) and positive (mouse Casp4) controls, respectively. The median value of each plate's negative control column was used to normalize sample wells, and the positive control was used to assess transfection efficiency and assay performance.
# Lipofectamine RNAiMAX Transfection Reagent ([…]; Invitrogen) was added in […] serum-free, antibiotic-free media to plate wells using a Thermo Scientific Matrix WellMate and Microplate Stacker. Plates were incubated for 45 min at room temperature to allow for the sufficient formation of siRNA-lipid complexes. Cells were seeded at a density of 1x10^4 cells per well in 20 microL media containing 20% (vol/vol) FBS without antibiotics. The final concentration of siRNA in each well was 100 nM. Cells were cultured for 48h at 37 degrees C in 5% CO2 before addition of […] of TLR ligand Pam3CSK4 for 5 hours. The medium was then removed, replaced with […] growth media and cell were transfected with […] of LipidA and TransIT-TKO (Mirus) for 24 hour. At the end of the LipidA treatment, […] of supernatant was transferred to a 384 Greiner Bio-one non-binding low volume plate and […] of IL-1a HTRF reagent (Cisbio, 62MIL1APEH) was added and incubated at room temperature overnight. The plates were read on an EnVision plate reader (PerkinElmer). Cell viability was measured by adding 20ul Cell Titer Glo to the original plate and running a luminescence read on the EnVision. The quantified IL-1a signal for each siRNA gene-targeted well was divided by the median of the negative control wells and multiplied by 100 to achieve a negative control normalized value for each well/siRNA. This normalized value was then used to generate a robust z-score by first taking the log of each value and then by subtracting the median and dividing by the […].
row,Sequence,z-score
1,GGGCUGAUCUUUUUAACUGTT against Tpm3,-0.581
2,GGAACUUCAUAAACACUUGTT against Oas3,-0.545
3,GGAAUAGUGGCUUCUUUUATT against Rsph3a,-0.00182
4,GGAACAGUUCAAGUGAAGCTT against Sertad2,-0.0174
5,GCAUGUUCGUGGAAGUACUTT against Got1l1,0.0202
6,CCCAGGGUACCUCACAUCUTT against Nrp1,-0.595
7,GGAUAUCACAUAGCAUCGGTT against 1700025G04Rik,-0.742
8,GGCAAUAGCUACACCUUCATT against Csf1r,1.9
9,GGACGUGACCAUGAUGUCUTT against Oacyl,-3.46 (active)
10,GGCUGAAGACACUGAACACTT against Olfr643,-2.51 (active)
11,GCAUCACGGAUUCGAAUUGTT against Dgkz,-1.25
12,GGGCUCCUGGUUUAGUAAUTT against Zfp59,1.04
13,CCUAGAGAUUGGUAUGUACTT against Tmem132e,-2.1 (active)
14,GGGCUAAUUGUGAACAUUUTT against Slc7a1,3.35 (active)
15,UGUAACCAUGGUUACCGUGTT against Olfr1513,0.311
16,GCAGAGAGAGCGUGAAUCCTT against AB124611,0.598
17,GGAGAGACAUCCAAAAGUATT against H60a,0.658
18,GGUUUGAAAUGAAACUUCATT against Nedd4l,-0.0699
19,GGAGACAGAAAAUCAAGGCTT against Taf7,-0.506
20,CCAGUUGUCUAGACCUGCATT against Ptbp1,-0.301
21,GGAAAUAAUGACCAAGUACTT against Grk5,-1.32
22,GGAACACAUUACCUCAAUUTT against Lipt2,-0.705
23,GCCCUGUGCUUGGCAACAUTT against Ssbp3,-2.36 (active)

row,Sequence,z-score
1,GGAGUGCAUGACUCAGCUUTT against Olfr926,-1.54
2,GGUCUAGCUCAAAAUCCCATT against Srek1,-1.3
3,CCUUGGCCAAUCUCCACAATT against Ptpmt1,-0.485
4,CCCUAUUGAUUCAACUUGGTT against Samt4,0.253
5,GGUGAAAUUCUGAAUGAAATT against Gatb,-0.0515
6,GGUGGAUGUUCGCAUGAUUTT against Ip6k1,-1.2
7,GUGGAAAUUAAUCUGGGUUTT against Tmem191c,0.394
8,GCCAUGCCUUAAUCUUGGUTT against Cd300lf,0.0466
9,GGCUCUAACAUGACAAUUUTT against Hyal1,-0.251
10,GGCAGAAGCCGUUAGAGAUTT against Cep295nl,0.35
11,CGUAAUCUUCAUCUUAGUATT against Olfr613,0.601
12,CCAGGAACCUAUUGAAUCUTT against Plpp7,1.15
13,CGUCUAGGAAGGAAACAGGTT against Stk32a,-1.54
14,GGAAUUCCAAUGUUACCAUTT against Meltf,3.35 (active)
15,GGGCCAGAGUCAGAAAAGGTT against Ebp,1.98
16,GGAAGUCUAUGGUUUUUAGTT against Csnk2b,2.97 (active)
17,GGUGACCACUUCAUGUCACTT against Tmem138,-1.28
18,GGACCUAUACAAGGGAGGUTT against Il1f10,1.17
19,CCCAUCAGACUUUGACCGUTT against Lbh,-1.45
20,GGCUGUUGAACAGGUUAUCTT against Mis12,0.645
21,GGAUGUUGAACAAAAGAAGTT against Abce1,-0.863
22,CCUCCUCUCCUAAAUGCCUTT against Llcfc1,-1.23
23,GGUUAUCAGUUGCAUUGUUTT against Gpr37l1,0.809

row,Sequence,z-score
1,GGAACUGGACUUAUUCCACTT against Wnt5b,0.652
2,GGUGUUGAAAGUCAUUGUGTT against Med27,-0.196
3,GCAAUCAUUGAAUCCACUCTT against Spag9,2.16 (active)
4,CCUUAGCUGUCCUUGUGGUTT against Defb28,-1.36
5,GGAGAAAAAGGGAAAGAAUTT against Dlx4,0.0644
6,GGAAUCAACUUGGUGGCUCTT against Rxrg,-0.0611
7,GGACUGUCCUCCAAUUUGCTT against Nat8f3,-2.6 (active)
8,GGGAAGUCCAAAUAACGGATT against Zfp184,0.136
9,GGAAAAUGUUUUACCAAUGTT against Rspry1,-0.102
10,GGUACAAAUGCAUUGAGAGTT against Fcamr,-1.3
11,CGUGAUCCCACAGAUGUAGTT against Csrp3,-0.649
12,GCGCAGGUUGGAUGAAUGUTT against Psme3,-0.433
13,GCAAGUAGUUAGCUCAGGGTT against Gabpb1,-0.752
14,GGUUGGACGUGGUGAAGAATT against Chtf18,-2.24 (active)
15,GGAUGCAUGGCUCAAUAUUTT against Olfr1164,2.01 (active)
16,GGGAAGAGUUGGAUCGAUCTT against Shkbp1,-0.0675
17,GCCUCCUAUCCUGGGAAGATT against Prss3,2.54 (active)
18,CCACACUUAGUCAUUUUCUTT against Paral1,-2.06 (active)
19,CCAGUGAUAACUCUCUUGUTT against A830039N20Rik,1.23
20,GGUUGGAGUUAUAGAUUUUTT against Rufy3,1.42
21,GGAUACAGAAGGUUUUCUUTT against Abcd4,-0.137
22,CCAGAUGGAAAGCGAAAAATT against Thra,-0.27
23,GGUUAUCAUGAGGCCUUGGTT against Olfr1339,-2.38 (active)
